# Compounds without any hit were thinned out: in the full panel of roughly 83,000, 20% have a hit.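 A percent growth of 40 corresponds to 60% growth inhibition; 0 means no net growth; -100 means all cells died. Active threshold: below 10.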 Unmarked numbers belong to inactive results. Calls of active or inactive are those of the source.
# Tested on: SW-620 colon
# Experiment: NCI-60 one-dose screen, 48 h (100 = growth as untreated, 0 = no growth, -100 = all killed)
# Settings: 10 µM unless noted
# Procedure: Growth inhibition of the SW-620 human tumor cell line is measured as a screen for anti-cancer activity. Cells are grown in 96 well plates and exposed to the test compound for 48 hours. Compounds are tested at a single concentration, which is 10^-5 M for most compounds. The reported endpoint is percent growth (GI% or GIPRCNT), where numbers from 0 - 100% represent growth inhibition, and numbers from -100% - 0 represent cell death. For example, a value of 40 represents 60% growth inhibition. A value of 0 means no net growth occurred over the course of the experiment. A value of -40 indicates 40% of cells at the beginning of the experiment died by the end of the experiment. A value of -100 means all cells are dead at the end of the experiment.
# NCI-60 Human Tumor Cell Lines Screen was performed using the standard one-dose NCI protocol, which is described in more detail at https://dtp.cancer.gov/discovery_development/nci-60/default.htm.
# Compounds with GIPRCNT values below 10 were considered active. Activity score was based on GIPRCNT using the following formula: […]
# Score is 0 for GIPRCNT values of 100 or above, 50 for GIPRCNT values of 0, and 100 for GIPRCNT values of -100.
row,Compound,growth
1,N/C(=N\O)c1ncc(-c2ccc(C(F)(F)F)cc2)c(NC2CCCCCC2)n1,-67.4% [100 µM] (active)
2,CCNC(=O)c1ccc2c(c1)nc(-c1ccc(Cl)cc1)n2-c1cc(C(C)(C)C)[nH]n1,42.7%
3,CC(C)(C)c1nn(-c2ccccc2)c2c1C(=O)CSC(c1ccc3c(c1)OCO3)N2 (stereo not given),108%
4,O/N=C1\c2ccccc2-c2ccc(Br)cc21,119%
5,Nc1c(C(=O)Nc2ccccc2)sc2nc3c(cc12)C(=O)CCC3,27.2%
6,c1ccc2c(N=NSc3ncnc4nc[nH]c34)c3ccccc3nc2c1,-27.6% (active)
7,CS(=O)(=O)c1ccc(C(=O)Nc2ccc(Cl)c(-c3ccccn3)c2)c(Cl)c1,20.8%
8,Cc1cccc(/C=N/n2c(-c3ccc(Cl)cc3)nc3c(Br)cc(Br)cc3c2=O)c1,59.1%
9,N/N=C(\C(=N\N)c1ccccc1)c1ccccc1,101%
10,CS(=O)(=O)c1ccc(C(=O)N2N=C(c3ccccc3)CC2c2ccc3c(c2)OCO3)cc1 (stereo not given),100%
11,CC(=O)Oc1c(Cl)c(Cl)c(Cl)c(Cl)c1Cl,102%
12,COc1ccc(-c2nc(SCCC(C)C)nc(Nc3ccc(C(=O)O)cc3)c2C#N)cc1,101%
13,COc1ccc(CNc2c3ccccc3nc3ccccc23)cc1F,16.6%
14,O=C(c1ccccc1)C1OC1C(=O)c1ccccc1 (stereo not given),27.7%
15,CCOC(=O)c1ccc2c(c1)[n+](=O)c(C(=O)c1ccc3ccccc3c1)c(C(F)(F)F)n2[O-],-89.6% (active)
16,O=c1c2cc(Cl)ccc2oc2ccc(OCCCCCN3CCCCC3)cc12,33.7%
17,CC(C)(CCc1ccccn1)C(=O)CCCc1ccccn1,106%
18,CC(=O)Nc1ccc(/C=N/N2CCCCCC2)cc1,100%
19,O=C(/C=C/c1ccccc1Br)c1cccc(OCCCCOc2cccc(C(=O)/C=C/c3ccccc3Br)c2)c1,99%
20,Cc1nn(-c2ccccc2)c2nc3c(nc12)C1=NCCN1C(c1ccc(Cl)cc1)N3 (stereo not given),76.6%

row,Compound,growth
1,COc1cc2ccc(C(C)=O)cc2cc1OC,98.5%
2,COc1cc(C2CC(c3ccc(Cl)cc3)=NN2C=O)ccc1Oc1ccnc2cc(Cl)ccc12 (stereo not given),84.5%
3,COc1cc(NCCC2CCCCN2)c2ncccc2c1OC (stereo not given),74.9%
4,CC(=O)O[C@@H]1CC2C(C)(C)CCCC2(C)C2=C1C(=O)C(C(C)C)=CC2=O (stereo not given in full),-52.5% (active)
5,COc1ccc2nc3ccccc3c(NCc3ccc(C)cc3)c2c1,18.5%
6,NC(=S)N1N=C(c2ccc(Cl)cc2)CC1c1cc2ccccc2[nH]c1=O (stereo not given),108%
7,CCCCCCCCCCCCCC1=NC(C)(C)CN1C(C)C,-67.2% (active)
8,COc1ccc(C(=O)OC2C(OC3C(O)COC(O[C@H]4C[C@H]5[C@@H]6CC=C7C[C@@H](O)CC[C@]7(C)[C@H]6CC[C@]5(C)[C@H]4[C@H](C)C(=O)CCC(C)C)C3OC(N)=O)OCC(O)C2O)cc1 (stereo not given in full),-62.1% (active)
9,CCCCCCCCCCCCCCCC1=NCCN1,7.4% (active)
10,Fc1ccc(-c2nc(-c3ccc(-c4nc5ccc(F)cc5[nH]4)cc3)no2)cc1,64.7%
11,O=C(Nc1cccc(-n2ccc3c(NC(=O)c4ccccc4)nccc32)c1)c1ccc(Cl)c(Cl)c1,-80.3% (active)
12,CCN1C(=O)N(CC)C2C1N=C(SC)N2/N=C/C=C/c1ccccc1OC (stereo not given),22.7%
13,N=C(N)c1ccc(NCCNc2ccc(C(=N)N)cc2)cc1,106%
14,CNC(=O)c1c(NC(=O)c2ccc(C(C)C)cc2)sc2c1CCC(=O)C2,-35.5% (active)
15,Clc1ccc(Cl)c(N=Cc2ccc3c(c2)OCO3)c1,107%
16,Cc1ccsc1C(=O)CC(=O)C(F)(F)C(F)(F)C(F)(F)F,103%
17,CC(C)CC1NC(=O)C(CC(C)C)N(CO)C1=O (stereo not given),112%
18,Cc1ccc(NC(=O)c2sc3nc4c(cc3c2N)C(=O)CCC4)cc1Cl,113%
19,C[C@@H]1N=C(c2ccc3ccccc3c2)Nc2nc3ccccn3c2C1=O,26.3%
20,C=CCOC(=O)C1=C(C)NC2=C(C(=O)CC(C)(C)C2)C1c1ccc(OC)cc1 (stereo not given),98.9%
